Results published in article PMC7862700, “An all-to-all approach to the identification of sequence-specific readers for epigenetic DNA modifications on cytosine”.

Assays:
Experiment in all cases: DAPPL (digital affinity profiling via proximity ligation, sequencing); 10 mM Tris-HCl pH 7.5, 50 mM NaCl, 1 mM DTT, 4% glycerol, room temperature, 30 min; GST-TFs on glutathione beads, 16-mer random dsDNA library, 0.1% formaldehyde crosslink after washing; high values mean tight binding
[1] = target: T1, FEV (Homo sapiens, UniProt Q99581 1-238); conditions: protein: recombinant; tags: N-terminal GST; dsDNA, one strand shown
T1 sequence: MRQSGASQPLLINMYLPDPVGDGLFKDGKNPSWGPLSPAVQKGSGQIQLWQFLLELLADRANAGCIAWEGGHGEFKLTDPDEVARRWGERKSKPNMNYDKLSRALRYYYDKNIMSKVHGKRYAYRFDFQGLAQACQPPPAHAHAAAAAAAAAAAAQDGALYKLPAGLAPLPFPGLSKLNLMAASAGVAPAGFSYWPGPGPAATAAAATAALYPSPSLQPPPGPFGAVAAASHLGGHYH
Outline: (§1)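 The binding signal reported is, for every hexamer, its read frequency for a factor over its read frequency for the tag-only sample. Reads came from pools of yeast-expressed, GST-fused human transcription factors on glutathione beads, barcoded with DNA and mixed with that sample, which were incubated with 200 nmole of a random double-stranded 16-mer DNA library in Tris/NaCl/DTT/glycerol buffer at room temperature for 30 min. After washing, the pools were crosslinked with 0.1% formaldehyde, proximity-ligated with BsaI/T4 ligase for 1 h at 37 °C, PCR-amplified and sequenced on an Illumina NextSeq500.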

[2] = target: ETV5 (Homo sapiens, UniProt P41161 1-510); conditions: protein: recombinant; tags: N-terminal GST; dsDNA, one strand shown
ETV5, sequence (P41161 whole entry): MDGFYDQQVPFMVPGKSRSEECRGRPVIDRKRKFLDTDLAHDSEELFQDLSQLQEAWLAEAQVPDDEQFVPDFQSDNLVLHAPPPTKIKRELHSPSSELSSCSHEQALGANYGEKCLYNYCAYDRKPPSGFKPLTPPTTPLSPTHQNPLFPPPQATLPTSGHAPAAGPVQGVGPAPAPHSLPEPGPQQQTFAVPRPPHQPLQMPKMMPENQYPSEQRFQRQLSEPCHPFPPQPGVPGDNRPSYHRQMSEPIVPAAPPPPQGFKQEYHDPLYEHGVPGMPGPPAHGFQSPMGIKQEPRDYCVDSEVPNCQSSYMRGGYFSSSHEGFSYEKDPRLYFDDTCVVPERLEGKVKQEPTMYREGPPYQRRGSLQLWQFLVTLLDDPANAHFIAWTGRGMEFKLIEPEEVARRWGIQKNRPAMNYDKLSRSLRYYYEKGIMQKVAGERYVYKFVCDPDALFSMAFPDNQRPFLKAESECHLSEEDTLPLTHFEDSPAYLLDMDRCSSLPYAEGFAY
Outline: as §1

[3] = target: HSF1 (Homo sapiens, UniProt Q00613 1-529); conditions: protein: recombinant; tags: N-terminal GST; chain copies: 3; dsDNA, one strand shown
HSF1, sequence (Q00613 whole entry): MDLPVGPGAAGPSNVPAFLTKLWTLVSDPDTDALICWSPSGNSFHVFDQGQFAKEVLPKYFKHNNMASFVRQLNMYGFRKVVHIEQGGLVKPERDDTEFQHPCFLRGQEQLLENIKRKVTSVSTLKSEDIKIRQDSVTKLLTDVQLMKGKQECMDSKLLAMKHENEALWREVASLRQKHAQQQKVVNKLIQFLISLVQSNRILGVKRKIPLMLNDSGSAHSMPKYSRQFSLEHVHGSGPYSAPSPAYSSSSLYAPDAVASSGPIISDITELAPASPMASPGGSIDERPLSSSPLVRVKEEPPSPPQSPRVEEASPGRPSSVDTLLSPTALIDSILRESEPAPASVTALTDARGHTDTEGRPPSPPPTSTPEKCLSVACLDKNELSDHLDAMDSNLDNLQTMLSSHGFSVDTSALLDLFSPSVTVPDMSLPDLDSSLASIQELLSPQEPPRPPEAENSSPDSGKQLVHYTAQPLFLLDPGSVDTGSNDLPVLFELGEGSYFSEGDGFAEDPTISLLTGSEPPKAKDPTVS
Outline: as §1

[4] = target: T2, SPIC (Homo sapiens, UniProt Q8N5J4 1-248); conditions: protein: recombinant; tags: N-terminal GST; dsDNA, one strand shown
T2 sequence: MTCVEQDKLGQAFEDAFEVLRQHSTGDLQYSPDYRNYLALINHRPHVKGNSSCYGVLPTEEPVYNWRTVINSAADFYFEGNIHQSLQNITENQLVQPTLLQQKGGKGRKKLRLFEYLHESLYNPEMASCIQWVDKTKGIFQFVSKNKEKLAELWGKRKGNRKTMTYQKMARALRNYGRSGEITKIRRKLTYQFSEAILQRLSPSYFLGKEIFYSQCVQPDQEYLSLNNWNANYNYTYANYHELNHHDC
Outline: as §1

[5] = target: ELF4 (Homo sapiens, UniProt Q99607 1-663); conditions: protein: recombinant; tags: N-terminal GST; dsDNA, one strand shown
ELF4, sequence (Q99607 whole entry): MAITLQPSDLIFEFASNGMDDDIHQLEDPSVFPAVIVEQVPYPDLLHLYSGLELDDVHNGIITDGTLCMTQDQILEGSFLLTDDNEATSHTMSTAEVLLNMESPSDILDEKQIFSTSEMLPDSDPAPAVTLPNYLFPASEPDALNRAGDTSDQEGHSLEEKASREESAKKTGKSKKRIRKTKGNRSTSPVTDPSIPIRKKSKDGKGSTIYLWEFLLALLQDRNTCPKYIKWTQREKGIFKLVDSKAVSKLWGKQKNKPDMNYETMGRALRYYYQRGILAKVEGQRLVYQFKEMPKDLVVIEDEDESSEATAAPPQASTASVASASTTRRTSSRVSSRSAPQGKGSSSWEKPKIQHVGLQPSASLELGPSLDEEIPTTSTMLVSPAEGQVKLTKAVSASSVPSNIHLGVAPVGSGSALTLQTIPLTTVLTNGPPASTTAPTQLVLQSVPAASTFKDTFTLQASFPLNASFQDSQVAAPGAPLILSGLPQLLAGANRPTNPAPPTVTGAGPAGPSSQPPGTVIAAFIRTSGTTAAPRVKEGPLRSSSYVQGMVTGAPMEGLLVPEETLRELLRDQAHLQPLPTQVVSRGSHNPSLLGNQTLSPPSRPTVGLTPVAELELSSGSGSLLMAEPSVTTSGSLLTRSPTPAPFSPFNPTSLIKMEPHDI
Outline: as §1

[6] = target: T3, ELK4 (Homo sapiens, UniProt P28324-2 1-405); conditions: protein: recombinant; tags: N-terminal GST; dsDNA, one strand shown
T3 sequence: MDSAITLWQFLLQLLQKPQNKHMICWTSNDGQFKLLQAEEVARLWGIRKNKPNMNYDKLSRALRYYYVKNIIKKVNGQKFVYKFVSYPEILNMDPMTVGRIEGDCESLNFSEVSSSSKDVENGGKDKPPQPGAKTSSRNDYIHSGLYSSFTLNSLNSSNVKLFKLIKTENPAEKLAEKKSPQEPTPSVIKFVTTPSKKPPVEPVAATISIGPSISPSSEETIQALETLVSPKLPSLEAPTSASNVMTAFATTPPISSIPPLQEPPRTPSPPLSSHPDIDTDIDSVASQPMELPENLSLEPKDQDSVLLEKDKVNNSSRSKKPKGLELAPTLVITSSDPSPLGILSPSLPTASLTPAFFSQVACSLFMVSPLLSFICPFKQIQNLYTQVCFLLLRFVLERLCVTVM
Outline: as §1

[7] = target: T4, ELF3 (Homo sapiens, UniProt P78545 1-371); conditions: protein: recombinant; tags: N-terminal GST; dsDNA, one strand shown
T4 sequence: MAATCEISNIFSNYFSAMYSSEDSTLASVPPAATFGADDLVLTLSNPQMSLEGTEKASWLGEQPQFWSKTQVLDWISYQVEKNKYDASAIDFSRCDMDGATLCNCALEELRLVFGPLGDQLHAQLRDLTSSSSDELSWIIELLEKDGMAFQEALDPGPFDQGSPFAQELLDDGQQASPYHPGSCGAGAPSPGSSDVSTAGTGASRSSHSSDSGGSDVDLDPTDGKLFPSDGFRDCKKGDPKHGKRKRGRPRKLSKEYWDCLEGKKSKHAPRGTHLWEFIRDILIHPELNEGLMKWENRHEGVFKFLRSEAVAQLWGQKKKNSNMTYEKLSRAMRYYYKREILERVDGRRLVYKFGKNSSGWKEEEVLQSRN
Outline: as §1

[8] = target: CRX (Homo sapiens, UniProt O43186 1-299); conditions: protein: recombinant; tags: N-terminal GST; dsDNA, one strand shown
CRX, sequence (O43186 whole entry): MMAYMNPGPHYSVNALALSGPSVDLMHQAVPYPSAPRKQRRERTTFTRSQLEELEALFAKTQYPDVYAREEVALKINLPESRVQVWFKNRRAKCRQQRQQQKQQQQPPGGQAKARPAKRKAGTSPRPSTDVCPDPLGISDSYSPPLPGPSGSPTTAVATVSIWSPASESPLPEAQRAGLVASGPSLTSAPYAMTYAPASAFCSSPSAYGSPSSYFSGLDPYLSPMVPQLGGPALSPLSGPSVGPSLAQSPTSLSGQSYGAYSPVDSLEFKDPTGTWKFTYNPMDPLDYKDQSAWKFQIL
Outline: as §1

[9] = target: ETV1 (Homo sapiens, UniProt P50549 1-477); conditions: protein: recombinant; tags: N-terminal GST; dsDNA, one strand shown
ETV1, sequence (P50549 whole entry): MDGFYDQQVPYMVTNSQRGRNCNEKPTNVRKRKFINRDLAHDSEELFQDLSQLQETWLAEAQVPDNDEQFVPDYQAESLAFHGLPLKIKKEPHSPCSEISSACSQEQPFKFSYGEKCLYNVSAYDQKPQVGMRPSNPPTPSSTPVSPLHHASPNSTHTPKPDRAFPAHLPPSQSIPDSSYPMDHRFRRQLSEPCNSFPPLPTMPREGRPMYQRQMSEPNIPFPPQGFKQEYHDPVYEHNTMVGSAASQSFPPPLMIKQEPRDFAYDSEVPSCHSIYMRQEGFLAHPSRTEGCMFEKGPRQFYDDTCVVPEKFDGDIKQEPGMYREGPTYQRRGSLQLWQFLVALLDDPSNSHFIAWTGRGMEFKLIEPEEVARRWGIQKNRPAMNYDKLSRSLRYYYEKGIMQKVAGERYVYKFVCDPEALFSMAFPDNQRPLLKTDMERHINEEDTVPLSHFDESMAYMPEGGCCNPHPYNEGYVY
Outline: as §1

[10] = target: T5, ERF (Homo sapiens, UniProt P50548 1-548); conditions: protein: recombinant; tags: N-terminal GST; dsDNA, one strand shown
T5 sequence: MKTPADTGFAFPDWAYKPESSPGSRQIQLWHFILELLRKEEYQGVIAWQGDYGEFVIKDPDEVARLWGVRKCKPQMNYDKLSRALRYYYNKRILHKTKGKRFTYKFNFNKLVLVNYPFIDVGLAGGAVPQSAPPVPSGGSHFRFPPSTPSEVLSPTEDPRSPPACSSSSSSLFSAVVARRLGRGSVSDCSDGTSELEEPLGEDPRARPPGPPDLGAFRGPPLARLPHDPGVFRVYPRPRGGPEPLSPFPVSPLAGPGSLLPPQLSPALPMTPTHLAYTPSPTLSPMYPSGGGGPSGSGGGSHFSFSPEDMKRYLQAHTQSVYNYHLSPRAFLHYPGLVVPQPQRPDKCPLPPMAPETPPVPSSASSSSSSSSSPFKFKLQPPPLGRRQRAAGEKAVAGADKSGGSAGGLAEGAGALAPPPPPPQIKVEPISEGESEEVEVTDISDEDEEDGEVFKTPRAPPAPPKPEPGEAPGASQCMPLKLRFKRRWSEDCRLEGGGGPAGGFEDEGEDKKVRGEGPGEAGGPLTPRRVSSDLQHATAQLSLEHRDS
Outline: as §1

[11] = target: T6, ETV3L (Homo sapiens, UniProt Q6ZN32 1-361); conditions: protein: recombinant; tags: N-terminal GST; dsDNA, one strand shown
T6 sequence: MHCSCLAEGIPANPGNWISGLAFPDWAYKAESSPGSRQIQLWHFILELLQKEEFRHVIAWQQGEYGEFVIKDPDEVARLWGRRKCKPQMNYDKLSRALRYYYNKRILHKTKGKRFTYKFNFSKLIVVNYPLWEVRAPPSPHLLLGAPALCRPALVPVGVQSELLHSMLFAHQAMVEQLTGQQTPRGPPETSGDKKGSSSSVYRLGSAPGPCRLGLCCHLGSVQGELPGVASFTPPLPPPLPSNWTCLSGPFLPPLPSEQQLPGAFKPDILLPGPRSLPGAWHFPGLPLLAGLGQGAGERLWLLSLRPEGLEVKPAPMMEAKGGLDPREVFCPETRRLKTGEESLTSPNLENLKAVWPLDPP
Outline: as §1

[12] = target: T7, ETS2 (Homo sapiens, UniProt P15036 1-469); conditions: protein: recombinant; tags: N-terminal GST; dsDNA, one strand shown
T7 sequence: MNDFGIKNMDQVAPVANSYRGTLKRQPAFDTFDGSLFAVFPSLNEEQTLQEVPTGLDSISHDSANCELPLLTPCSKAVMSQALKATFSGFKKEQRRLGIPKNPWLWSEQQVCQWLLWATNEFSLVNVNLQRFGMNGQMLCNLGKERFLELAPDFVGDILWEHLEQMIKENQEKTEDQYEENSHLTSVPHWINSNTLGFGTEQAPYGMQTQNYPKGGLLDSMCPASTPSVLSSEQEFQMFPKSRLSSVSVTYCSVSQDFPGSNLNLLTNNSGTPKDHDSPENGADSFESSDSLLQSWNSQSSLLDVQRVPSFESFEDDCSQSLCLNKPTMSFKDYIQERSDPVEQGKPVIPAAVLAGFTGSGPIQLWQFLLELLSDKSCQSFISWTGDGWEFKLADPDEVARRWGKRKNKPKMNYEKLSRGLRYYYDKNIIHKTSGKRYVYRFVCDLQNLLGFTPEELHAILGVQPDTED
Outline: as §1

[13] = target: T8, ETV7 (Homo sapiens, UniProt Q9Y603 1-341); conditions: protein: recombinant; tags: N-terminal GST; dsDNA, one strand shown
T8 sequence: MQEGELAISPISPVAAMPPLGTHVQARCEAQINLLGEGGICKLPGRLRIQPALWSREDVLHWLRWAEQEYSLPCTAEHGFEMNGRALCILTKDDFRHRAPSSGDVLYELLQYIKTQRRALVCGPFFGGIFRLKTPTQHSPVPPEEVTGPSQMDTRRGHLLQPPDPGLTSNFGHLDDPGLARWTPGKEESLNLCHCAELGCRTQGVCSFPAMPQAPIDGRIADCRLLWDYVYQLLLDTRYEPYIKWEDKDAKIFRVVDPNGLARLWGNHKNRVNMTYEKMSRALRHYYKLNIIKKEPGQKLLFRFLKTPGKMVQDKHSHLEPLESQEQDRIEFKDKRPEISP
Outline: as §1

[14] = target: T9, ELF5 (Homo sapiens, UniProt Q9UKW6-2 1-255); conditions: protein: recombinant; tags: N-terminal GST; dsDNA, one strand shown
T9 sequence: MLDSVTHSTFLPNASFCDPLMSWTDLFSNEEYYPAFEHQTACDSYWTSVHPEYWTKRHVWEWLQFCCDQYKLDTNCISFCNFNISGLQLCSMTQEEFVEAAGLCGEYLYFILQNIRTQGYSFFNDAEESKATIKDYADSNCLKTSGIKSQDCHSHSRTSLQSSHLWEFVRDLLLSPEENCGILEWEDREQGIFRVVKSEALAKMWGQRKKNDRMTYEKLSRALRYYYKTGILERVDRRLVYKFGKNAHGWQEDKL
Outline: as §1

[15] = target: T10, ETV3 (Homo sapiens, UniProt P41162-2 1-143); conditions: protein: recombinant; tags: N-terminal GST; dsDNA, one strand shown
T10 sequence: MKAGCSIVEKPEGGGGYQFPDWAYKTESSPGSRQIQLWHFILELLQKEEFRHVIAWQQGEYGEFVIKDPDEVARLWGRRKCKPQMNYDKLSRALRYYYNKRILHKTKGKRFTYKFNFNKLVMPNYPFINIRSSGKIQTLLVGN
Outline: as §1

[16] = target: ETV6 (Homo sapiens, UniProt P41212 1-452); conditions: protein: recombinant; tags: N-terminal GST; dsDNA, one strand shown
ETV6, sequence (P41212 whole entry): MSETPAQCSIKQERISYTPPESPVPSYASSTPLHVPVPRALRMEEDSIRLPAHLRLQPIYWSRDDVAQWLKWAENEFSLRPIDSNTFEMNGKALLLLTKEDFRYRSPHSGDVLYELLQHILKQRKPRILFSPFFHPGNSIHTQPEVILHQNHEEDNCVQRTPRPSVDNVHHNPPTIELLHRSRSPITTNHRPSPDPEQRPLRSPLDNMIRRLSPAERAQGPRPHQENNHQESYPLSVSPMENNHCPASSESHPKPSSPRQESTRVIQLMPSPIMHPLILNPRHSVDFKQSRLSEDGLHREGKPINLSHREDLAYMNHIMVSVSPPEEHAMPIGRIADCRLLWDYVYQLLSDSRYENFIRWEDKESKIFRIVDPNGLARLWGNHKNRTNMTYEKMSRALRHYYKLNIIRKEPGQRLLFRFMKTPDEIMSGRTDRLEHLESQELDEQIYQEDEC
Outline: as §1

[17] = target: T11, SPDEF (Homo sapiens, UniProt O95238 1-335); conditions: protein: recombinant; tags: N-terminal GST; dsDNA, one strand shown
T11 sequence: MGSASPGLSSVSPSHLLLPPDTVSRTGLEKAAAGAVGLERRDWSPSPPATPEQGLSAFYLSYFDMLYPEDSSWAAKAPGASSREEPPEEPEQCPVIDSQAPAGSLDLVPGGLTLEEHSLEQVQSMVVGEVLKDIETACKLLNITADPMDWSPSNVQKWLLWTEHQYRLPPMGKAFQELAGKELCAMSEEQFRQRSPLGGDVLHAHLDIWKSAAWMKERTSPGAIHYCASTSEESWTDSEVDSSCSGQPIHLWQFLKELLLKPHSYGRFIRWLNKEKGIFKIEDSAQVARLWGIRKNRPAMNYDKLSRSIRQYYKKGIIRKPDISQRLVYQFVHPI
Outline: as §1

Sequence	binding signal [1]	binding signal [2]	binding signal [3]	binding signal [4]	binding signal [5]	binding signal [6]	binding signal [7]	binding signal [8]	binding signal [9]	binding signal [10]	binding signal [11]	binding signal [12]	binding signal [13]	binding signal [14]	binding signal [15]	binding signal [16]	binding signal [17]
AGTTCT	1.1 fold enrichment (6-mer frequency, TF over GST control)	1.12 fold enrichment (6-mer frequency, TF over GST control)	1.92 fold enrichment (6-mer frequency, TF over GST control)	1.1 fold enrichment (6-mer frequency, TF over GST control)	1.13 fold enrichment (6-mer frequency, TF over GST control)	1.2 fold enrichment (6-mer frequency, TF over GST control)	1.17 fold enrichment (6-mer frequency, TF over GST control)	1.19 fold enrichment (6-mer frequency, TF over GST control)	1.03 fold enrichment (6-mer frequency, TF over GST control)	1.14 fold enrichment (6-mer frequency, TF over GST control)	1.12 fold enrichment (6-mer frequency, TF over GST control)	1.17 fold enrichment (6-mer frequency, TF over GST control)	1.11 fold enrichment (6-mer frequency, TF over GST control)	1.15 fold enrichment (6-mer frequency, TF over GST control)	1.18 fold enrichment (6-mer frequency, TF over GST control)	1.13 fold enrichment (6-mer frequency, TF over GST control)	
TGCTTA	1.03 fold enrichment (6-mer frequency, TF over GST control)	1.09 fold enrichment (6-mer frequency, TF over GST control)	1.33 fold enrichment (6-mer frequency, TF over GST control)	1.32 fold enrichment (6-mer frequency, TF over GST control)	1.11 fold enrichment (6-mer frequency, TF over GST control)	1.04 fold enrichment (6-mer frequency, TF over GST control)	1.09 fold enrichment (6-mer frequency, TF over GST control)	1.78 fold enrichment (6-mer frequency, TF over GST control)	1.11 fold enrichment (6-mer frequency, TF over GST control)	1.1 fold enrichment (6-mer frequency, TF over GST control)	1.09 fold enrichment (6-mer frequency, TF over GST control)	1.1 fold enrichment (6-mer frequency, TF over GST control)	1.12 fold enrichment (6-mer frequency, TF over GST control)	1.03 fold enrichment (6-mer frequency, TF over GST control)	1.18 fold enrichment (6-mer frequency, TF over GST control)	1.1 fold enrichment (6-mer frequency, TF over GST control)	1.18 fold enrichment (6-mer frequency, TF over GST control)
AACCCA	1.03 fold enrichment (6-mer frequency, TF over GST control)	1.05 fold enrichment (6-mer frequency, TF over GST control)	1 fold enrichment (6-mer frequency, TF over GST control)	1.1 fold enrichment (6-mer frequency, TF over GST control)	1.1 fold enrichment (6-mer frequency, TF over GST control)	1.08 fold enrichment (6-mer frequency, TF over GST control)	1.04 fold enrichment (6-mer frequency, TF over GST control)			1.1 fold enrichment (6-mer frequency, TF over GST control)	1.06 fold enrichment (6-mer frequency, TF over GST control)	1.04 fold enrichment (6-mer frequency, TF over GST control)	1.14 fold enrichment (6-mer frequency, TF over GST control)	1.05 fold enrichment (6-mer frequency, TF over GST control)		1.09 fold enrichment (6-mer frequency, TF over GST control)	
